KB-3-1 tox: qHTS assay for MDR1-selective chemotherapeutics: Primary screen using the parental adenocarcinoma cell KB-3-1. KB-3-1 viability, CellTiter-Glo ATP luminescence, 72 h. Potency, µM (series often up to 46.1 µM), actives largely listed as cytotoxic. 400,000 compounds, 1.4% hits; note: nearly all actives have a fitted effect of over 60% in size
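Here the drug-naive KB-3-1 line serves as comparator for MDR sub-line selectivity; cells received compound titrations, 72 h at 37 °C, then CellTiter-Glo readout.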
SW480 rerep: A quantitative high throughput screen for small molecules that induce DNA re-replication in SW480 colon adenocarcinoma cells. SW480 DNA re-replication, Hoechst DNA content imaging, 48 h. Potency, µM (doses to about 46.1 µM), actives largely listed as activators. 340,000 compounds, 1.8% hits. AID 624297, 2012; note: nearly all actives have a fitted effect of over 55% in size
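First, 250 cells per well were seeded. Next, compound or vehicle (23 nL) was pinned in, plates sat 48 hr at 37 C. Finally Hoechst was added for 40 min before fluorescence scanning.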
HT1080NT lethal: qHTS for induction of synthetic lethality in tumor cells producing 2HG: qHTS for the HT-1080-NT fibrosarcoma cell line; HT-1080-NT fibrosarcoma viability, CellTiter-Glo ATP luminescence, 48 h; Potency, µM (series often up to 46.1 µM), actives largely listed as cytotoxic; 360,000 compounds, 1.6% hits; AID 686970, 2013;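 note: NT is the 2HG producing partner of a matched IDH1 knockdown line; nearly all actives have a fitted effect of over 55% in size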
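Viability by CellTiter-Glo luminescence after 48 h compound exposure at 37C of HT-1080-NT cells (750/well, RPMI, 5% FBS). % activity scaled between DMSO wells and medium-only wells, then curve-fitted and categorized by curve class.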
MCF10A rereplic: A quantitative high throughput screen for small molecules that induce DNA re-replication in MCF 10a normal breast cells | 350,000 compounds, 2.9% hits | Potency, µM (titrated, usually from 46.1 µM), most hits filed as activators | MCF 10A DNA re-replication, Hoechst nuclear intensity, 48 h; note: nearly all actives have a fitted effect of over 50% in size
HT1080 IDH1KD tx: qHTS for induction of synthetic lethality in tumor cells producing 2HG: qHTS for the HT-1080-IDH1KD cell line. HT-1080 IDH1 knockdown viability, ATP luminescence, 48 h. Potency, µM (series often up to 46.1 µM), most hits filed as cytotoxic. 360,000 compounds, 2% hits. AID 686971, 2013
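HT-1080-IDH1KD cells (IDH1 knocked down), 750/well in RPMI with 5% FBS, treated with compound 48 h at 37 degrees C. Viability by CellTiter-Glo luminescence, normalised to DMSO and no-cell wells; concentration-response curves classed.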
KB-V1 cytotox: qHTS assay for MDR1-selective chemotherapeutics: Primary screen using the drug-selected MDR subline cells KB-V1. KB-V1 MDR cells viability, CellTiter-Glo, 72 h. Potency, µM (top dose mostly 46.1 µM), usual class: cytotoxic. 400,000 compounds, 3.4% hits. AID 1347076, 2019; note: nearly all actives have a fitted effect of over 60% in size
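Luminescent ATP read-out (CellTiter-Glo, 10 min) measures survival of drug-selected KB-V1 MDR cells after 72 h, 37 degrees C compound exposure. Medium: phenol-red-free DMEM, 10% FBS. Values from fitted concentration-response curves.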
A number is an active result; i = inactive; ? = inconclusive; nt = no result given. An excerpt weighted towards active compounds, which were near 7.9% of everything screened. Calls come from the whole dose curve; as a rule, active = well fitted curve in the direction sought with a large enough effect; inconclusive = small, poorly fitted or top-dose-only effect, or another doubt; inactive = no such curve, though single readings can be large; an effect the other way counts as inactive or inconclusive.

SMILES	KB-3-1 tox	SW480 rerep	HT1080NT lethal	MCF10A rereplic	HT1080 IDH1KD tx	KB-V1 cytotox
COc1ccc(S(=O)(=O)Cc2ccc(C(=O)N3CCN(c4cc(C)ccc4C)CC3)o2)cc1	i	i	i	?	i	?
O=c1[nH]nc(Cc2ncc(C(F)(F)F)cc2Cl)c2ccccc12	?	i	i	i	i	?
O=C(CSc1nc(Nc2ccccc2)nc(N2CCOCC2)n1)Nc1ccc(Br)cc1F	i	?	i	14.6µM	i	i
O=C(Nc1ccccc1Br)C(Cc1ccccc1)NS(=O)(=O)c1cccc2nsnc12 (stereo unspecified)	i	nt	nt	nt	nt	i
CCCOc1ccc2oc(=O)c3c(c2c1)CCCN3C(=O)CN1CCCC(C(=O)OCC)C1 (stereo unspecified)	i	i	i	i	i	11.6µM
CCn1c2c(c(=O)n3ncc(C(=O)Nc4ccc(C(=O)OC)cc4)c13)CN(Cc1ccc(OC)cc1)CC2	i	nt	nt	nt	nt	i
O=C1c2ccccc2C(=O)N1CCOCCN1C(=O)c2ccccc2C1=O	i	i	i	i	i	i
O=C(Nc1ccc(Cc2ccncc2)cc1)c1ccc([N+](=O)[O-])o1	?	5.17µM	3.66µM	3.66µM	5.17µM	i
COC(=O)C1Cc2ccccc2CN1C(=O)CCl (stereo unspecified)	?	?	8.2µM	?	14.6µM	?
O=C(C1CCC(Cn2c(=S)[nH]c3ccccc3c2=O)CC1)N1CCN(c2ccccc2)CC1 (stereo unspecified)	i	i	i	?	i	i
Cc1cc(=O)[nH]c(-c2ccc(C(F)(F)F)cc2)n1	i	i	i	i	i	i
Cc1cccc2sc(NC(=O)CCNS(=O)(=O)c3cccc4nonc34)nc12	?	i	i	i	i	23µM
COC(=O)c1ccc(C)c(NC(=S)NCc2ccc(Cl)cc2)c1	i	i	i	i	i	23µM
CCOC(=O)Cn1c(=NC(=O)c2cc(-c3cccs3)nc3ccccc23)sc2cc(S(N)(=O)=O)ccc21	i	?	?	8.2µM	i	i
CC(C)c1ccc(/C=N/NC(=O)c2ccccn2)cc1	i	i	?	i	?	i
O=C1c2ccccc2CCc2ccccc21	i	i	i	i	i	i
Cc1cc(C)nc(SCC(=O)NN=Cc2ccc(C)o2)n1	i	i	i	i	i	?
COc1ccc(Cl)cc1NS(=O)(=O)c1ccc(OC)c(OC)c1	i	i	i	i	i	16.4µM
O=C(NNc1ccccc1Br)C(O)(c1cccc(C(F)(F)F)c1)c1cccc(C(F)(F)F)c1	?	?	20.6µM	?	?	18.4µM
COC(=O)c1sc2ccccc2c1NC(=O)c1ccc(S(=O)(=O)N2CCCCC2C)cc1 (stereo unspecified)	i	i	i	i	i	16µM
C/C(=N\NC(=O)c1ccccc1NC(=O)c1ccc(Cl)cc1)c1ccncc1	1.5µM	i	0.52µM	i	1.3µM	1.3µM
Cc1ccccc1/C=C(\C#N)c1nc(-c2ccc(Cl)cc2)cs1	i	nt	nt	nt	nt	?
CC(=O)Oc1c(C)c(OC(C)=O)c2c(c1C(C)=O)OC1CC(=O)C(C(C)=O)=C(O)C21C (stereo unspecified)	i	i	i	i	i	?
CC(=O)N(Cc1ccc(F)cc1)C1=C(NCc2ccccc2)C(=O)c2ccccc2C1=O	?	?	4.5µM	?	5µM	i
COc1cccc(/C=N/Nc2ccc([N+](=O)[O-])cn2)c1O	5.17µM	1.16µM	0.651µM	?	1.16µM	i
CCCCC(=O)Nc1c(C(=O)N2CCN(c3ccccc3)CC2)oc2ccccc12	i	nt	nt	nt	nt	i
CCN1CCN(C(CNS(=O)(=O)c2ccccc2)c2ccccc2)CC1 (stereo unspecified)	i	i	i	i	i	i
COc1ccc(/C=C/c2nc(-c3ccccc3O)n(-c3ccccc3)n2)cc1OC	i	nt	nt	nt	nt	i

Bioassay records: PubChem, National Center for Advancing Translational Sciences (NCATS)
